Records with an inconclusive call do not appear. Where a call stands in place of a potency, no number is given. Unmarked numbers belong to inactive results. Calls of active or inactive are those of the source. Calls follow the shape of the dose curve; as a rule, active = well fitted cell-killing curve with a large enough effect in the repeat runs; inconclusive = weak or mixed curves, or effect the other way; inactive = flat fitted curve, though single readings scatter.
assay: qHTS assay to identify small molecule that activate the aryl hydrocarbon receptor (AhR) signaling pathway - cell viability counter screen (AID 743086); details: HepG2-AhR-luc viability, CellTiter-Fluor, 24 h; series mostly up to 70.3 µM; also: nearly all actives have a fitted effect of over 45% in size
Summary of the method: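 Cytotoxicity counter screen: CellTiter-Fluor signal (30 min, 37 C) in 4000 HepG2 cells/well carrying the DRE-luciferase reporter, following 24 h compound exposure at 37 C.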
Potency is read from the fitted curve at half-maximal effect.

| SMILES | Potency | viability change, negative = cytotoxic |
| --- | --- | --- |
| c1ccc(SSc2ccccc2)cc1 | inactive | – |
| Cl[Si](Cl)(c1ccccc1)c1ccccc1 | inactive | – |
| Cc1cc(C(C)(C)C)cc(C)c1CC1=NCCN1 | inactive | – |
| CC(C)OC(=O)C(O)(CC(=O)O)CC(=O)O | inactive | – |
| C[C@@H](O)[C@H](N)C(=O)O | inactive | – |
| OC/C=C/CO | inactive | – |
| C1CCC(SSC2CCCCC2)CC1 | inactive | – |
| C=Cc1ccccc1C=C | inactive | – |
| CCOC(=O)Cn1cccc1-c1nc(-c2ccc(OC)cc2)c(-c2ccc(OC)cc2)s1 | inactive | – |
| CN(C)Cc1ccccc1O | inactive | – |
| O=[N+]([O-])c1ccc(O)cc1C(F)(F)F | 61.1 µM (active) | – |
| O=C(O)[C@H](O)[C@@H](O)[C@H](O[C@@H]1O[C@H](CO)[C@H](O)[C@H](O)[C@H]1O)[C@H](O)CO | inactive | – |
| O=C(O)O | – | -24.2% [at 8.47 µM] |
| C[C@H]1NCc2cc(-c3ccc4c(=O)c(C(=O)O)cn(C5CC5)c4c3OC(F)F)ccc21 | inactive | – |
| CC(C)(c1cc(Br)c(OCC(Br)CBr)c(Br)c1)c1cc(Br)c(OCC(Br)CBr)c(Br)c1 (stereo not drawn) | inactive | – |
| O=C(O)c1cccc(C(F)(F)F)c1 | inactive | – |
| CCCCCCOC(=O)C(C)CC (stereo not drawn) | inactive | – |
| Clc1ccnc(Cl)n1 | inactive | – |
| CN1CCCCC1CCN1c2ccccc2Sc2ccc(S(C)=O)cc21 (stereo not drawn) | inactive | – |

| SMILES | Potency | viability change, negative = cytotoxic |
| --- | --- | --- |
| Cc1cc(C(C)(C)C)c(O)c(C)c1Cn1c(=O)n(Cc2c(C)cc(C(C)(C)C)c(O)c2C)c(=O)n(Cc2c(C)cc(C(C)(C)C)c(O)c2C)c1=O | inactive | – |
| Cc1ccc(-c2ccccc2)cc1 | inactive | – |
| C=C(C)C(=O)OCCCCCCCCCC | inactive | – |
| COC(=O)c1ccccc1OC | inactive | – |
| C=C(C)c1cccc(C(=C)C)c1 | inactive | – |
| O=C1CCc2cc(OCCCCc3nnnn3C3CCCCC3)ccc2N1 | inactive | – |
| CCCC1CCC(=O)CC1 | inactive | – |
| O=C(Nc1ccc2c(O)c(N=Nc3ccc(N=Nc4ccc(S(=O)(=O)O)cc4)cc3)c(S(=O)(=O)O)cc2c1)c1ccccc1 | 19.3 µM (active) | – |
| OC1CCCc2ccccc21 (stereo not drawn) | inactive | – |
| CCCCN(CCCC)CC(O)c1cc(Cl)cc2c1-c1ccc(Cl)cc1/C2=C/c1ccc(Cl)cc1 (stereo not drawn) | inactive | – |
| O=[N+]([O-])c1ccc(F)c(Cl)c1 | inactive | – |
| O=C(/C=C/c1ccccc1)OC/C=C/c1ccccc1 | inactive | – |
| CCN(CCN)c1cccc(C)c1 | inactive | – |
| CCC(C)n1ncn(-c2ccc(N3CCN(c4ccc(OC[C@H]5CO[C@](Cn6cncn6)(c6ccc(Cl)cc6Cl)O5)cc4)CC3)cc2)c1=O (stereo partly drawn) | inactive | – |
| CCCCC/C=C\C/C=C\CCCCCCCC(=O)O | inactive | – |
| CCc1cccc(CC)c1NC(=O)CN(CC(=O)O)CC(=O)O | inactive | – |
| CC(C)(C)C1CCC(=O)CC1 | inactive | – |
| COc1cc(S(=O)(=O)O)c(C)cc1N=Nc1c(O)ccc2cc(S(=O)(=O)O)ccc12 | 9.69 µM (active) | – |
| OC[C@H]1O[C@H](O[C@H]2O[C@H](CO)[C@@H](O)[C@H](O)[C@H]2O)[C@H](O)[C@@H](O)[C@@H]1O | inactive | – |

— PubChem BioAssay (Tox21)
